# Results as given in PubChem BioAssay (Tox21).
# Where “and” joins values, the source holds several entries; their conditions need not be identical. Equal entries are not always repeated. Inconclusive results are not listed. Where a call stands in place of a potency, no number is given. Calls of active or inactive are those of the source. Calls follow the shape of the dose curve; as a rule, active = well fitted cell-killing curve with a large enough effect in the repeat runs; inconclusive = weak or mixed curves, or effect the other way; inactive = no such curve, though single readings can be large or run the other way.
# Test: qHTS assay to identify small molecule antagonists of the peroxisome proliferator-activated receptor gamma (PPARg) signaling pathway - cell viability counter screen (AID 743194); also: nearly all actives have a fitted effect of over 55% in size
# Conditions: PPARg-bla HEK293H viability, CellTiter-Glo luminescence, 17 h, co-treated with 50 nM rosiglitazone; series mostly up to 62.6 µM
# Outline: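 Cytotoxicity counter screen in PPARg-bla HEK293H cells, same wells as reporter assay. Compounds plus 50 nM rosiglitazone (final) for 17 h at 37 C, then viability read by CellTiter-Glo luminescence.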
# Potency is read from the fitted curve at half-maximal effect.
row,Structure (SMILES),Potency
1,COc1cc(/C=C/C(=O)O[C@H]2CC[C@]34C[C@]35CC[C@]3(C)[C@@H]([C@H](C)CCC=C(C)C)CC[C@@]3(C)[C@@H]5CC[C@H]4C2(C)C)ccc1O,inactive
2,Cc1c(C)c2c(c(C)c1O)CCC(C)(COc1ccc(CC3SC(=O)NC3=O)cc1)O2 (stereo unspecified),inactive
3,COC(=O)C1=C(C)NC(C)=C(C(=O)OCC(C)C)C1c1ccccc1[N+](=O)[O-] (stereo unspecified),inactive
4,O=[N+]([O-])c1ccccc1Nc1ccccc1,inactive
5,CCCC1O[C@@H]2C[C@H]3[C@@H]4CCC5=CC(=O)C=C[C@]5(C)[C@H]4[C@@H](O)C[C@]3(C)[C@]2(C(=O)CO)O1 (stereo partly specified),inactive
6,CCCCCCCCCCC=O,inactive
7,C1CCCC1,inactive
8,CC(C)CCCCCCCCCCCCCCC(=O)O,inactive
9,Oc1ccc(Cl)cc1Sc1cc(Cl)ccc1O,4.89 µM (active) and 5.96 µM (active)
10,CC1=NC(C)OC1C (stereo unspecified),inactive
11,C=C(C)C(=O)OCC[N+](C)(C)C,inactive
12,CCCCCOC(=O)CCCC,inactive
13,CCC(C)(C)C1CCCCC1OC(C)=O (stereo unspecified),inactive
14,Clc1ccc2nsnc2c1NC1=NCCN1,inactive
15,CC(=O)OCC(C)OC(C)=O (stereo unspecified),inactive
16,CCCCCCCCS(=O)C(C)Cc1ccc2c(c1)OCO2 (stereo unspecified),inactive
17,CCCCCCC[N+](CC)(CC)CCCCc1ccc(Cl)cc1,inactive
18,O=C1CCCCCN1SSN1CCCCCC1=O,inactive
19,Cc1cccc(S(=O)(=O)O)c1C,inactive
20,COc1c(C)c2c(c(O)c1C/C=C(\C)CCC(=O)O)C(=O)OC2,inactive
21,CSc1ccc(C(=O)c2[nH]c(=O)[nH]c2C)cc1,inactive
